Assay outcomes (PubChem)
A selection: hits, their analogues and other compounds. The true share with any hit is near 12%.
USP17 block = inhibitors of human USP17 deubiquitinase; purified USP17, Ub-rhodamine cleavage fluorescence, 3 h; AID 1645855, 2021; actives 6.5% (n = 47,000); inhibition, % at 50 µM
OTUD3 block = inhibitors of human OTUD3 deubiquitinase; purified OTUD3, Ub-rhodamine fluorescence, 2 h; inhibition, % at 25 µM; AID 1645858, 2021; actives 0.7% (n = 47,000); OTU domain-containing protein 3 (Homo sapiens), Q5T2D3
Target sequence (Q5T2D3 whole entry, looked up, the tested form may be a part): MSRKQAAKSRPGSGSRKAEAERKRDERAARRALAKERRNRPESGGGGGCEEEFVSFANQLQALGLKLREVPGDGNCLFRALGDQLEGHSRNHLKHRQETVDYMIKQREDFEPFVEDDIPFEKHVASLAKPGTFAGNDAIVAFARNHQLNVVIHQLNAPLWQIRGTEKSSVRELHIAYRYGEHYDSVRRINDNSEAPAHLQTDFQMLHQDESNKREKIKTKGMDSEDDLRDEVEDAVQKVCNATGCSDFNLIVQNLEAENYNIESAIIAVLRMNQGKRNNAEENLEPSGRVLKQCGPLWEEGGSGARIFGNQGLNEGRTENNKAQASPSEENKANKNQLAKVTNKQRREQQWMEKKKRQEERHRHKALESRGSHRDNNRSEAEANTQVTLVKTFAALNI
USP30 inh = inhibitors of human USP30 deubiquitinase | purified USP30, Ub-rhodamine cleavage fluorescence | AID 1645860, 2021 | actives 5.3% (n = 47,000) | Ubiquitin carboxyl-terminal hydrolase 30 (Homo sapiens), Q70CQ3 | inhibition, % at 25 µM
USP28 inh = inhibitors of human USP28 deubiquitinase; actives 3% (n = 47,000); purified USP28, Ub-rhodamine cleavage fluorescence, 30 min; Ubiquitin carboxyl-terminal hydrolase 28 (Homo sapiens), Q96RU2; AID 1645857, 2021; inhibition, % at 25 µM
* hit, by the source's call; x = not tested or not shown. Cut-off read from the data, not from the text of the source: active = inhibition above about 30%; inactive = the rest.

SMILES	USP17 block	OTUD3 block	USP30 inh	USP28 inh
C=C1NC(=O)c2c(sc(C(=O)OCC(=O)NCc3ccc(OC)cc3)c2C)N1	-11	-8	-3	2
COc1ccc(-c2cc(C(=O)NC3CC3)nn2C2CCS(=O)(=O)C2)cc1 (stereo not drawn)	6	4	17	0
CNC1CCC2(CC1)CN(Cc1cccc3ncccc13)Cc1ccccc1O2 (stereo not drawn)	0	6	-5	18
COc1cccc(NC(=O)Nc2ccc(NC(C)=O)cc2)c1	22	-7	-3	51*
COc1ccc(S(=O)(=O)Nc2ccc3nn(C)cc3c2)cc1	34*	-18	-63	-13
CCOC(=O)c1cc2c(ccn2-c2ccc(F)cc2)n1CC(=O)NC1CCCCC1	25	16	0	14
O=c1c2ccccc2n(Cc2ccccc2)c(=O)n1Cc1nc(-c2ccccc2)no1	11	20	30*	15
CC1=C(C(=O)OCc2ccc3c(c2)OCO3)C(c2ccccc2C)CC(=O)N1 (stereo not drawn)	13	6	28	15
CCOC(=O)c1ccccc1NC(=O)Cc1c(C)n(C(=O)c2ccc(Cl)cc2)c2ccc(OC)cc12	-5	-3	-38	-12
CN(C(=O)c1ccc(C(=O)c2ccccc2)cc1)c1nnc(C23CC4CC(CC(C4)C2)C3)s1	18	16	33*	21
COc1ccc(-c2nc3n(n2)C(c2cccc(O)c2)C2=C(CCCC2=O)N3)cc1 (stereo not drawn)	51*	-9	13	2
Cc1cc(-c2cc3nc4c(c(=O)n3[nH]2)CN(Cc2ccc(C)o2)CC4)no1	46*	13	2	19
CSc1ccc(Cn2cccc2C2=NCCO2)cc1	6	12	13	6
O=C(NCc1ccc(Cl)c(Cl)c1)c1cc(S(=O)(=O)N2CCC3(CC2)OCCO3)ccc1F	1	6	22	36*
Cc1[nH]c2ccc(C(=O)N3CCC(O)(CN(C)C)C3)cc2c1C (stereo not drawn)	-1	1	0	2
COc1ccccc1-c1nnc(-c2ccc(-n3ccnc3)nc2)o1	3	23	14	9
CC1CS(=O)(=O)N(c2ccc(C(=O)NCc3ccc(F)cc3)cc2)C1=O (stereo not drawn)	-1	11	17	5
Cc1ccc(NC(=O)c2cccc(-n3cnnc3)n2)cc1Cl	-29	1	28	0
Cc1sc(NC(=O)/C=C/c2ccco2)nc1-c1ccccc1	11	3	1	54*
COc1cccc(CC(=O)N[C@@H](C)c2nc3cc(-c4ccc(F)cc4)ncn3n2)c1	9	22	13	8
O=c1oc2c3c(c(Cl)cc2c2c1CCCC2)OCN(Cc1ccccc1)C3	44*	1	-120	-24
CCCCN1CC(C(=O)Nc2ccc(C(=O)Nc3cccc(Br)c3)cc2)CC1=O (stereo not drawn)	24	-6	-2	0
COCCCn1c(SCC(=O)Nc2ccccc2C(=O)OC)nc2ccccc2c1=O	42*	15	70*	25
O=C(c1nc(-c2cccc3[nH]ccc23)no1)N1CCCC1	41*	6	48*	6
CCC(=O)Nc1cccnc1-c1ccc(C(=O)NCc2ccc(F)cc2)cc1	-9	-3	-10	-4
SMILES	USP17 block	OTUD3 block	USP30 inh	USP28 inh
O=C(/C=C/c1ccccc1)N1CCN(C2=NS(=O)(=O)c3ccccc32)CC1	0	22	80*	0
Cc1nc(NCc2ccc3c(c2)OCO3)ncc1C(=O)NCCN1CCOCC1	-35	-26	-128	-29
CCCc1cc(=O)n2[nH]c(-c3ccccc3)cc2n1	-14	-7	-8	-9
Cc1nc2ccccc2c(-c2ccccc2)c1C(=O)Nc1ccccc1	8	6	38*	16
Cc1cccc(NC(=O)c2ccn(COc3ccc(F)cc3F)n2)c1C	9	5	16	51*
Cn1nc(C(=O)NC2CCCCCC2)c2c1-c1ccsc1CC2	15	13	22	7
COc1ccc(CC(=O)NCc2cc(-c3ccc(Cl)cc3)on2)cc1	16	5	13	-2
NS(=O)(=O)c1cc(C(=O)OCC(=O)c2ccc3c(c2)OCCO3)ccc1Cl	-28	-6	-12	70*
O=C(Nc1ccc(S(=O)(=O)Nc2cc(Cl)cc(Cl)c2)cc1)c1c(F)cccc1Cl	43*	9	25	16
Cc1ccccc1NC(=O)CNc1ccc(C#N)cc1	-7	-6	-7	0
